A selection: hits, their analogues and other compounds. The true share with any hit is near 19%.
IL1B secr inh – blocks inflammasome-driven IL-1 beta release; 360,000 compounds, 4.7% hits; activity change, % at 57.5 µM; AID 743279; THP-1 LPS/ATP IL-1B secretion, AlphaLISA, 16 h; hits give low values; in the data active means activity change below about -50%; inconclusive means mostly about -30% to -49%
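Secreted IL-1B measured by AlphaLISA bead assay after 16 h compound exposure of THP-1 cells; compounds (final up to 57.5 uM) added 1 h before LPS (250 ng/mL) and ATP (1.25 mM) stimulation; lower signal means less secretion.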
HepG2 viability – HepG2 cytotoxicity, counter-screen for TGF-b inhibitors; HepG2 CAGA-GFP viability, ATP luminescence, 18 h; Potency, µM (highest dose often 46.1 µM), usual class: cytotoxic; 410,000 compounds, 0.76% hits; AID 588856
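CellTiter-Glo luminescence gave cytotoxicity after 18 hours at 37 degrees C. The cells were HepG2 CAGA-GFP in 1% FBS DMEM, stimulated with 500 pg/mL TGF-beta after compound addition. %Activity was normalised to no-cell wells (complete cell-killing) and DMSO (no toxicity), and curves were fitted and classified.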
S-ASM inh – human S-ASM enzyme inhibition; 340,000 compounds, 0.006% hits; Potency, µM (titrated, usually from 57.5 µM), hits mostly inhibitors; P17405; placental ASM, HMU-PC fluorogenic substrate, 60 min
Target sequence (P17405 47-631 limits assumed): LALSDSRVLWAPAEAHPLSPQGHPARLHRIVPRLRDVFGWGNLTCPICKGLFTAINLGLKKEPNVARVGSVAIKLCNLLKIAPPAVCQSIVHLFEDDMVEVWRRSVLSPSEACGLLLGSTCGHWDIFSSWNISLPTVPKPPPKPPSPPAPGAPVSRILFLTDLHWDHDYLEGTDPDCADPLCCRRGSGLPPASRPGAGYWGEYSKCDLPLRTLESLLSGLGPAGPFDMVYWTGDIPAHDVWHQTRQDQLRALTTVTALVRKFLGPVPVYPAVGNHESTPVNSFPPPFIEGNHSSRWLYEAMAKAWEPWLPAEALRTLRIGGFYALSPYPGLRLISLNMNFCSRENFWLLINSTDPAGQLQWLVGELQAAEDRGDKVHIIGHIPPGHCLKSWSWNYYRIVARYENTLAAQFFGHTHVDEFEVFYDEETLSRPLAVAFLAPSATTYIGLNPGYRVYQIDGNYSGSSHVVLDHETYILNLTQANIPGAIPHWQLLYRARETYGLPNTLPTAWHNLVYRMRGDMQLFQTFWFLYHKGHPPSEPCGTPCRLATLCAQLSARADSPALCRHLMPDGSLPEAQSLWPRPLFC
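Steps: dispense placental human ASM, pin compound, wait 10 min at room temperature, add HMU-PC0 substrate at 9 uM final, incubate 60 min at 37 °C, add stop solution raising pH to 10, read fluorescence.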
TDP1 cell CPT – DT40-hTDP1 cell growth loss with CPT; chicken DT40 Tdp1-/-;hTDP1 cells + 20 nM CPT, ATP luminescence, 48 h; Potency, µM (titrated, usually from 46.2 µM), most hits filed as inhibitors; 420,000 compounds, 12% hits; further: nearly all actives have a fitted effect of over 55% in size
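Cell growth measured by CellTiter-Glo luminescence after a minimum 48 h, 37 C compound exposure with 20 nM CPT in Tdp1-knockout DT40 cells stably expressing hTDP1, seeded 400/well; qHTS titration format.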
DT40 TDP1 no CPT – qHTS for Inhibitors of human tyrosyl-DNA phosphodiesterase 1 (TDP1): qHTS in cells in absence of CPT; DT40 Tdp1-/- hTDP1 cells, no CPT, ATP luminescence, 48 h; Potency, µM (doses to about 46.2 µM), actives largely listed as inhibitors; 420,000 compounds, 15% hits; AID 686978, 2013; further: nearly all actives have a fitted effect of over 55% in size
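Stably hTDP1-transfected Tdp1-null chicken DT40 cells were treated with library compounds minus camptothecin and grown for at least 48 hr at 37 °C, after which cellular ATP was quantified by luminescence.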
TGFb inhibitor – blocks TGF-b signaling; Potency, µM (doses to about 46.1 µM), most hits filed as inhibitors; HepG2 CAGA-GFP TGF-b/SMAD3 reporter, GFP fluorescence, 18 h; TGF-beta stimulated, 500 pg/mL final; 410,000 compounds, 1.2% hits; further: nearly all actives have a fitted effect of over 65% in size
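TGF-beta reporter screen: HEPG2 CAGA-GFP, 1% FBS, 500 pg/mL TGF-beta final, 18 h; per-cell GFP summed per well; curves fitted and categorized by class.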
Hits are given with their value; 0 = inactive; ? = inconclusive; - = no result shown. Unless noted, the call rests on the fitted dose curve; in most records, active means well fitted curve in the direction sought with a large enough effect; inconclusive means small, poorly fitted or top-dose-only effect, or another doubt; inactive means no such curve, though single readings can be large; an effect the other way counts as inactive or inconclusive.

SMILES	IL1B secr inh	HepG2 viability	S-ASM inh	TDP1 cell CPT	DT40 TDP1 no CPT	TGFb inhibitor
CN1c2ccccc2C2(C)CCCC3=Cc4cc([N+](=O)[O-])cc([N+](=O)[O-])c4OC312 (configuration not stated)	0	0	0	15µM	23µM	0
CCOc1ccccc1N(C)C(=O)c1sc2ncn(CC(=O)N3CCCCC3C)c(=O)c2c1C (configuration not stated)	0	0	0	?	?	0
CCC(C)(C)n1nnnc1C(c1ccc2ncccc2c1)N1CCCC(C)C1 (configuration not stated)	0	0	0	0	11µM	0
CCN(C(=O)COC(=O)CCc1ccc(OC)cc1)c1c(N)n(Cc2ccccc2)c(=O)[nH]c1=O	0	0	0	0	0	0
O=C(NCc1ccc2c(c1)OCO2)C1CC(=O)N(CCc2ccc(F)cc2)C1 (configuration not stated)	0	0	0	0	0	0
CCN1CCN(C(=O)c2cccc(OC3CCN(S(C)(=O)=O)CC3)c2)[C@@H](C)C1=O	0	0	0	0	0	0
O=C(NC1CCC(O)CC1)c1ccc(-c2ccc([N+](=O)[O-])cc2)o1 (configuration not stated)	0	0	0	16.4µM	16.4µM	0
C[C@@H]1CN([C@H](C)CO)C(=O)c2c(c3ccccc3n2C)-c2ccccc2CO[C@H]1CN(C)Cc1ccc(C(F)(F)F)cc1	?	20µM	-	?	21µM	?
CCOC(=O)C1CCCN(C(=O)c2cccc3ccccc23)C1 (configuration not stated)	0	0	0	0	0	0
Cc1ccccc1CN1CCCC(C(=O)Nc2ccc(-c3ccn[nH]3)cc2)C1 (configuration not stated)	?	0	0	16µM	?	0
Cc1ccc(-c2nnc(Nc3cccc(O)c3)c3ccccc23)cc1S(=O)(=O)N1CCCCC1	-	0	-	18µM	0	?
Cc1onc(-c2ccccc2)c1CNC(=O)C1COc2ccccc2O1 (configuration not stated)	-	0	0	0	?	0
O=C(/C=C/c1cccc([N+](=O)[O-])c1)Nc1ccc(NC(=O)c2cccs2)cc1	0	0	0	0	0	0
CN1C[C@@H]2C(c3ccc(Cl)nc3)C3(c4ccccc4)CC2(C3)[C@H]1c1ccccc1 (some centres not stated)	0	0	0	21µM	16µM	0
CN1C(=O)N(CC(=O)N2CCN(S(=O)(=O)Cc3ccccc3)CC2)C(=O)C12CCCCC2	0	0	0	?	?	0
CN1CCN(C(=O)CN(C2CCCCC2)S(=O)(=O)c2ccc(Br)cc2)CC1	0	0	0	0	0	0
Brc1ccc(CSc2ccc3nnc(-c4cccnc4)n3n2)cc1	0	0	0	?	21µM	0
CNS(=O)(=O)c1cccc(C(=O)OCC(=O)NC(C)CCc2ccccc2)c1 (configuration not stated)	0	0	0	0	0	0
CCN(CC)C(=O)CSc1nc2ccsc2c(=O)n1CCCC(=O)NCCc1ccc(S(N)(=O)=O)cc1	0	0	0	4.1µM	29µM	0
CC1CCCN(S(=O)(=O)c2ccc(C(=O)Nc3nnc(-c4ccccc4Cl)o3)cc2)C1 (configuration not stated)	0	0	0	2.91µM	6.51µM	0
CCCCN(C)C(=O)CN1C(=O)c2cccnc2Oc2ccc(Cl)cc21	-	0	-	0	?	0
CC(=O)N1CCc2cc(N=NC3=C(O)CC(C)(C)CC3=O)ccc21	0	0	0	0	0	0
CNCc1cc(C)n(-c2cc(S(=O)(=O)N3CCOCC3)ccc2N2CCCC2)c1C	0	0	-	?	?	0
CCOC(=O)C1CCN(C(c2ccccc2OC)c2c(O)cc(C)n(CCOC)c2=O)CC1 (configuration not stated)	-	0	-	0	0	0
COc1cccc(NC(=O)c2ncc(Cl)c(Cl)c2Cl)c1	0	0	0	7.3µM	5.2µM	0
SMILES	IL1B secr inh	HepG2 viability	S-ASM inh	TDP1 cell CPT	DT40 TDP1 no CPT	TGFb inhibitor
CC(=O)c1cccc(NC(=O)c2ccc(-n3c(C)nnc3C)cc2)c1	-	0	-	0	0	0
COc1cc(C(=O)Oc2ccc(/C=N/NC(=O)c3ccncc3)cc2)cc(OC)c1OC	0	0	0	0	0	0
O=C1[C@@H]2Cc3c([nH]c4ccccc34)C(c3ccccc3)N2C(=O)CN1C1CCN(Cc2ccccc2)CC1 (some centres not stated)	-65.5	0	0	16.4µM	16.4µM	?
CCC1(COC(=O)Nc2cccc(Cl)c2)COC1	0	0	0	0	0	0
CCOc1ccc(C(=O)CC(Sc2ccc(C)cc2)C(=O)O)cc1 (configuration not stated)	?	0	0	?	?	?
CCOC(=O)C1C(=O)C=C(/C=C/c2ccc(N(C)C)cc2)CC1c1ccccc1 (configuration not stated)	0	0	0	11.6µM	?	0
CCOC(=O)C1=NNC2C(=O)N(Cc3ccccc3)C(=O)C12 (configuration not stated)	0	0	0	0	0	0
Cc1[nH]c2ccccc2c1C(=O)COC(=O)c1cccc(S(=O)(=O)N2CCCCC2)c1	0	0	-	18µM	?	0
Cc1cccc(C)c1NC(=S)N=Nc1c(O)n(C)c2ccc(S(=O)(=O)N3CCOCC3)cc12	0	0	0	2.6µM	4.1µM	0
O=C(COc1ccccc1Cl)N(Cc1ccco1)Cc1ccco1	-	0	-	?	23µM	0
CC(C)(CO)Cc1cc(C(C)(C)C)c(O)c(C(C)(C)C)c1	0	0	0	18µM	?	?
Cc1ccc(Cc2c(-c3ccc(C)cc3)nc3ccc(Cl)cn23)cc1	0	0	-	?	?	0
O=C(c1ccc([N+](=O)[O-])cc1)N1CCN(C(=O)c2ccco2)CC1	0	0	0	0	0	0
Cc1ccc(N(CC(=O)N2CCN(c3ccc(Cl)cc3)CC2)S(=O)(=O)c2c(C)noc2C)cc1	-	0	-	?	23µM	?
CCOc1ccc(/C=C/c2nc(C#N)c(N(C)C)o2)cc1	-	0	-	16µM	15µM	?
